The full list was thinned out, with hits kept by preference.
Pf Dd2 inh – Plasmodium falciparum Dd2 growth inhibition | P. falciparum Dd2 growth, SYBR Green, 72 h | hit rate 4.3% among 120,000 | AID 1347417 | Potency, µM (series often up to 28.9 µM), for the others: top-dose activity, negative = inhibition, usual class: inhibitors; active = well fitted inhibition curve with a large enough effect;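 note: plate controls were DMSO vehicle for no effect and reference drug for full effect; nearly all actives have a fitted effect of over 65% in size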
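Readout: SYBR Green fluorescence, 485 nm excitation, 535 nm emission, after ~16 h lysis at 37C. Before that, Dd2-infected red cells (2.5% hematocrit) grew 72 h with compound, 29 uM top final concentration.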
Starred values were filed as active, the others as inactive; i = inactive; ! = not confirmed by another sample; [ ] = remark or other dose. Potency is the fitted concentration of half-maximal effect.

SMILES	Pf Dd2 inh
CCC(CC)NC(=O)C1Cn2cccc2C(=O)N1Cc1ccccc1 (stereo not drawn)	5%
c1csc(-c2[nH]ncc2CNC2CCC3(CCNCC3)CC2)c1	9%
Oc1c(C(Nc2ccccn2)c2ccccc2F)ccc2cccnc12 (stereo not drawn)	1.1µM*
COc1cccc(C(=O)NCC2Cn3cccc3C(=O)N2CC(C)C)c1 (stereo not drawn)	i
O=c1n(-c2ccc(F)cc2F)nc2n1CCN(Cc1ccc(C(F)(F)F)cc1)C2	i
Cc1nc(CCC(=O)N2CCCC(CCc3c(F)cccc3F)C2)n[nH]1 (stereo not drawn)	-6%
O=C(NC1CC1)[C@@H]1CN(Cc2cc(F)c(F)cc2F)C[C@H]1CO	-22%
CC(C)NC(=O)N1CCC2(CC1)CN(C(=O)NC(C)C)CCO2	15%
Cc1cc(C)n(CCC(=O)N[C@@H]2CN(Cc3ccncc3)C[C@H]2CN(C)C)n1	7%
CCN1CCN(C(=O)C2Cn3cccc3C(=O)N2CC(C)C)CC1 (stereo not drawn)	-31%
CCN1CCN(Cc2c(O)ccc3c(C)c(-c4ccc(OC)cc4)c(=O)oc23)CC1	5µM*
c1ccc(CNC[C@H]2Cn3c(-c4ccccc4)cnc3CO2)cc1	11µM*
CC(C)CNC(=O)C1Cn2cccc2C(=O)N1Cc1cccnc1 (stereo not drawn)	7.9µM*
O=C(CCCCCn1c(=O)[nH]c2ccccc2c1=O)N1CCN(c2cccc(C(F)(F)F)c2)CC1	-11%
O=C(Nc1sc2c(c1C(=O)N1CCCCC1)CCCC2)c1ccccc1Cl	-12%
COC1CCCN(c2ncnc3c2CCN(C(=O)c2ccoc2)CC3)C1 (stereo not drawn)	-23%
N[C@@H](Cc1cnc[nH]1)C(=O)N1CCC(c2cc(-c3ccccc3Cl)n[nH]2)CC1	-16%
Cc1cccc(C)c1NC(=O)CSc1ncc2c(n1)-c1ccc(Cl)cc1N(Cc1ccccc1)S2(=O)=O	11µM*
CCNC(=O)N[C@H]1[C@H](O)[C@@H](N(C)CCN(C)C)[C@@H]2OC[C@H]1O2	i
COCC1CN(C(C)=O)CC12CCN(Cc1c(C)n[nH]c1C)CC2 (stereo not drawn)	7%
CCc1nncn1C1CCN(S(=O)(=O)c2ccc(F)c(Cl)c2)CC1	i
CC(=O)NC1(C)CN(Cc2ccc(-c3cccc(C(F)(F)F)c3)s2)C1	7.1µM*
O=C1Cc2c(-c3cccc(C(F)(F)F)c3)n[nH]c2CN1Cc1ccccc1	i
CCc1nc(C)c(CC(=O)N[C@@H]2CCNC[C@H]2O)c(=O)[nH]1	-12%
CN(C)c1ccc(CN2CCCC3(C2)C(=NC2CCCCC2)NC(=O)N3c2cc(F)cc(F)c2)cc1 (stereo not drawn)	5.6µM*
SMILES	Pf Dd2 inh
O=C(Cc1ccccc1Cl)N1CCN(c2cc(-c3cccs3)[nH]n2)CC1	i
Cc1sc2cc(C(=O)NC(C)C)[nH]c2c1CN1CCCCC1	i
COc1cccc(CN[C@@H]2CCC[C@@H](C(=O)N(C)Cc3cccnc3)CC(=O)N(C)C2)c1	-17%
Cc1cccc(-n2ncc(C(=O)N3CCN(C(=O)c4ccco4)CC3)c2C2CCN(C(=O)OC(C)(C)C)CC2)c1	i
Cc1ccc(-c2cccc(CN3CCCC(c4nc5ccc(F)cc5c(=O)[nH]4)C3)c2)c(C)c1 (stereo not drawn)	13µM*!
CCCC(=O)N1CCN(C2CCN(CCc3ccccc3)C2=O)CC1 (stereo not drawn)	-2%
CN1C(=O)CC(C(=O)O)C12CCN(Cc1cnn(C)c1)CC2 (stereo not drawn)	-2%
COc1ccc(C(=O)N[C@@H]2CCC[C@@H]2C(=O)NC2CCCCCC2)cn1	-21%
O=C(CCn1cccn1)N1CC(F)(F)C[C@H]1c1nc(C2CC2)no1	48%
Cc1nc(N2CCC(C(=O)NCc3ccc4c(c3)OCO4)CC2)cc(C(F)(F)F)n1	-16%
Cc1cn2nc(-c3nc(C4CCCN(C(=O)c5sccc5C)C4)no3)cc2c(=O)[nH]1 (stereo not drawn)	4.5µM*
Cc1cc(C)c(CNC(=O)c2nc(-c3ccccc3)cc3[nH]ccc23)c(=O)[nH]1	-1%[44.1 µM]
C#CCNC(=O)c1c(-c2ccc(F)cc2)noc1[C@H](C)O	-13%[44.1 µM]
CC(C)(C)NC(=O)N1CCCCCCNC(=O)[C@@H]2C[C@@H](C(=O)NCCc3cnc[nH]3)C[C@@H]21	4%
COc1ccccc1N1CCN(CCCNC(=O)c2cnn(-c3cccc(Cl)c3)c2C2CCN(C(=O)OC(C)(C)C)CC2)CC1	2µM*
COc1ccc(CNC(=O)N2CCCC(c3nn[nH]n3)C2)cc1 (stereo not drawn)	9%
CCOc1ccc(-n2c(Cc3ccccc3)nnc2SCc2nc(-c3ccccc3C)no2)cc1	-16%
CN1CC(=O)N(c2ccccc2F)Cc2c(NC3CCOC3)ncnc21 (stereo not drawn)	27%
O=C(N[C@@H](Cn1cc(Cl)c(=O)[nH]c1=O)C(=O)O)C1CC1	17%[44.1 µM]
COCCN1C(=O)CCc2cc(NC(=O)c3c(F)cccc3F)ccc21	-22%
COc1ccc(C(=O)N2CCC3(CC2)N(C)C(=O)CS3(=O)=O)cc1F	8%
Cc1ccc2c(n1)N(C)[C@H](CO)CCN(Cc1ccncc1)C2	18%[44.1 µM]
O=C(Nc1cccc(Cl)c1F)N1CCC(OC2CCN(Cc3ccccc3)CC2)CC1	6.3µM*
CCOc1ccccc1N(C)C(=O)C1CCCN(c2ncnc3c2nc2n3CCCCC2)C1 (stereo not drawn)	-2%
CCn1cc(C(=O)N2CCN(c3cc(C)ccc3C)CC2)c(=O)c2cc(S(=O)(=O)N3CCOCC3)ccc21	-6%
SMILES	Pf Dd2 inh
COc1ncccc1-c1cc(-c2ccc(=O)[nH]c2)c2cncn2c1	i
COc1cc(NC(=O)Cn2nc3n(c2=O)CCCC3)cc(OC)c1OC	43%
O=C1CCCCCN1C1CCN(Cc2cccnc2)CC1	5%[44.1 µM]
O=C1Nc2cnccc2C2(CCN(C(=O)c3ccccc3)C2)O1 (stereo not drawn)	7%[44.1 µM]
Cc1cc(CN(C)C(C)c2cccs2)no1 (stereo not drawn)	4%[44.1 µM]
O=C(Nc1ccccc1)O[C@H]1COCCN(c2nc3ccccc3o2)C1	-1%[44.1 µM]
COCCN1Cc2nc(Nc3ccc(C(F)(F)F)cc3)ccc2OCC1=O	13µM*
Cc1ccc(NC(=O)Cn2cccc2-c2nc(-c3ccc(F)cc3)no2)cc1F	-3%
O=C1N[C@@H]2CCN(C(=O)c3ccccc3)[C@@H]2C(=O)N1c1ccccc1	-10%[44.1 µM]
Cc1ccc(NC(=O)CCC2CCN(C(=O)c3ccccc3)CC2)cc1F	i
CC(C)c1ccc(NC(=O)CSC2=Nc3ccccc3C3=NC(CC(=O)NCc4cccs4)C(=O)N23)cc1 (stereo not drawn)	12%
COc1ccc(N2CC(C(=O)NCc3ccc(C(F)(F)F)cc3)NC2=O)cc1 (stereo not drawn)	-7%
CCc1ccc(NC(=O)CSc2nc(-c3ccccc3)no2)cc1	2.5µM*
O=C(c1ccccn1)N1CCC2(CC1)CC(N(Cc1ccccc1)C1CC1)CCO2 (stereo not drawn)	-6%
c1ccc(NCCn2cc(-c3cncnc3)nn2)cc1	-3%
CCc1ccc(CNC(=O)c2nn(-c3ccc(C)cc3)c(=O)c3c2c2ccccc2n3C)cc1	3%
O=C(O)CCC(=O)Nc1sc2c(c1C(=O)Nc1ccccc1)CCCCC2	2%
CCN(C(=O)c1ccc(-n2ccnc2-c2nc[nH]c2C)cc1)c1ccccc1	-11%
COc1cccc(-c2cc3c(=O)n(CCNC(=O)c4cc(Cl)ccc4F)ccn3n2)c1	-11%
COc1cccc(CN2CCOCCNC(=O)CC2)c1	-12%
